# Data published in PubChem BioAssay (NCI).
# About 83,000 compounds went through this panel and 20% of them were active in at least one assay; those are over-represented in the sample as a whole.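 Treatment: one concentration, 48 hours, 96-well format. Scoring: percent growth, with anything below 10 considered active.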 Unmarked numbers belong to inactive results. Calls of active or inactive are those of the source.
# Assays:
# Test in all cases: NCI-60 one-dose screen, 48 h (100 = growth as untreated, 0 = no growth, -100 = all killed)
# Settings in all cases: 10 µM unless noted
# [1] = system: T-47D breast
# [2] = system: BT-549 breast
# [3] = system: MDA-MB-435 melanoma
# [4] = system: SW-620 colon
# [5] = system: MCF7 breast
# [6] = system: HCT-116 colon
# [7] = system: HCC-2998 colon
# [8] = system: KM12 colon
SMILES,growth [1],growth [2],growth [3],growth [4],growth [5],growth [6],growth [7],growth [8]
Cc1cc(C)c(S(=O)(=O)N2CCN(c3cc4c(cc3F)c(=O)c(C(=O)O)cn4C3CC3)CC2)c(C)c1,62.9%,77.3%,76.1%,79.8%,54%,32.2%,47.7%,60.7%
CN(C)c1ccc(/C=C\N=Nc2ccc(Br)cc2)cc1,37.1%,69.1%,41.7%,29.5%,36.8%,50.6%,83%,29.6%
CCOC(=O)c1cc(/C(=N\O)c2cc(OC)c(OC)c(OC)c2)n2c(C)cccc12,27.7%,19.4%,-10.2% (active),23.3%,17.1%,27.2%,70.8%,27.9%
Cc1oc2ncnc(Nc3ccccc3)c2c1C(=O)NCCO,99.4%,90.1%,102%,95.1%,98.6%,99.3%,103%,95.2%
C=CCOc1cccc(/C=C/C(=O)c2sc(Nc3cccnc3)nc2C)c1,61.3%,44%,22.5%,15.5%,19.1%,20.3%,86.5%,24%
COc1cc(/C=C/C(=O)c2ccccc2O)ccc1OCCCOc1cc2c(cc1OC)C(=O)N1CCC[C@H]1C=N2,21.8%,-4.28% (active),-28.9% (active),5.6% (active),-15.1% (active),2.66% (active),-16.7% (active),-18.3% (active)
Cc1ccc(Oc2nc3ccccc3cc2-c2nnc(Cn3c(COc4ccccc4)nc4ccccc43)o2)cc1,48.9%,14.7%,50.8%,18.1%,11.6%,-2.01% (active),64.5%,16.7%
COc1ccc(-c2nnc(COc3ccc(NC(=O)Nc4ccc(Cl)c(C(F)(F)F)c4)cc3F)o2)cc1,9.17% (active),-2.18% (active),4.03% (active),9.95% (active),2.31% (active),4.43% (active),13.8%,4.64% (active)
O=C(CCCn1c2c(sc3ccccc32)c(=O)n2nnc(-c3ccccc3)c12)NCCc1cnc[nH]1,-25.4% (active),72.2%,-95.1% (active),-84.5% (active),-100% (active),-100% (active),25.7%,-63% (active)
CNC(=O)c1cc(Oc2ccc3c(c2)sc2nc(-c4ccc(Cl)cc4)cn23)ccn1,79%,87.8%,97.7%,97.3%,72%,80.9%,90.1%,92.9%
COc1cc(OC)c(C(=O)/C=C/c2ccc(C(F)(F)F)cc2)c(OC)c1,26.6%,-3.68% (active),23.8%,9.97% (active),19.7%,20.4%,85%,36.6%
COc1ccc(Cn2cc(COc3cc(/C=C/C(=O)c4cc(OC)c(OC)c(OC)c4)ccc3OC)nn2)cc1,65.4%,30.8%,12.5%,19.8%,21.3%,17.9%,110%,15.8%
COc1ccc(-c2nc3sccn3c2-c2ccnc(NCCCNS(=O)(=O)c3ccc(F)cc3)n2)cc1,-12.7% (active),10%,14.1%,23.2%,11.6%,8.56% (active),52%,9.82% (active)
O=C(O)c1cn(C2CC2)c2cc(N3CCN(S(=O)(=O)c4ccc(Cl)c(Cl)c4)CC3)c(F)cc2c1=O,16.3%,-4.65% (active),13%,20.7%,13.5%,3.95% (active),24.8%,14.6%
O=P([O-])(O)OP(=O)([O-])O.[NH-][C@H]1CCCC[C@@H]1[NH-].[OH-].[OH-].[Pt+4],114%,117%,99.3%,105%,96.7%,101%,98.8%,104%
COc1ccc(C(=O)c2cc(OC)c(OC)c(OC)c2)cc1/C=C/C(=O)c1ccc(O)cc1,37.3%,7.62% (active),18.9%,-24.1% (active),12.1%,-23.2% (active),-22.4% (active),2.74% (active)
O=C(C[N+](=O)[O-])c1ccc(Cl)cc1,113%,102%,114%,106%,100%,101%,110%,109%
COc1ccc(C2NC3=C(CCCC3)C(C#N)(C#N)C2(C#N)C#N)cc1 (centres undefined),49.2%,92.9%,103%,48.2%,49.9%,78.7%,102%,103%
O=C(Nc1ccc(Br)c(Cl)c1)c1cc(F)ccc1O,3.88% (active),-39% (active),-11.3% (active),7.76% (active),2.5% (active),-21.8% (active),14.7%,2.98% (active)
COc1ccc(/C(=N\O)c2cc(OC)c(OC)c(OC)c2)c(OC)c1N,45.1%,2.29% (active),-66.3% (active),23.4%,15.6%,7.66% (active),35.7%,11.7%
COc1ccc(-c2nc3sccn3c2-c2ccnc(NCCNS(=O)(=O)c3ccc(C(F)(F)F)cc3)n2)cc1,-11.8% (active),2.22% (active),2.65% (active),33.7%,8.53% (active),10%,23.7%,4.4% (active)
COc1cc2c(cc1OC)C1(C)N(CC2)C(=O)OC1(C)C (centres undefined),98.4%,115%,113%,103%,91.3%,104%,102%,112%
CC(Cc1nnc(SCC(=O)Nc2ccc(I)cc2)n1N)c1ccccc1 (centres undefined),71.2%,97.4%,99.9%,95.5%,93.4%,68.6%,86.7%,95.8%
O=Nc1c(-c2c(O)[nH]c3ccc([N+](=O)[O-])cc23)[nH]c2ccc(O)cc12,16.8%,4.59% (active),9.35% (active),3.18% (active),2.75% (active),2.29% (active),8.93% (active),-33% (active)
COc1cc(NC(=O)CSc2nc3ccc(C)cc3c(=O)n2-c2ccccc2)cc(OC)c1OC,81.7%,79.8%,47.5%,87.6%,91.1%,87%,97.5%,75.1%
COc1cc2c(cc1OCCCCn1c(-c3cc(=O)c4ccccc4o3)nc3ccccc31)N=C[C@@H]1CCCN1C2=O,79.4%,101%,94.9%,86.6%,72.6%,101%,128%,105%
N#Cc1ncc(-c2ccc(F)c(F)c2F)c(NC2CCCCCC2)n1,62.7%,71%,96%,98%,83.5%,72.6%,95.8%,74%
CC(=O)Nc1nc(C(=O)N2N=C(C)/C(=C/c3ccccc3)C2=O)cs1,98.6%,107%,106%,107%,95.9%,98.3%,104%,102%
